Results as given in the OligoGym collection.

target: COG2; experiment: pooled miR-30 sensor sort-seq; sequence = guide strand; details: shRNA
Further: reference of the scale not given here.

Sequence | sensor-assay potency score (higher = more potent)
TAATCTCTTTACACTAGCCTGT | -0.36
TTCTGTGGCAATTCTCTCCAAA | -0.386
TTCCACTTCTTATTGAAGCTGT | 0.407
TTGAACAGCATGAAACTGTAAC | -0.748
ATCGACATCGAAATCTTCCTTC | 0.744
TTAATCTCTTTACACTAGCCTG | -1.22
TTTCTCATGAAATGCATCGGGA | -0.465
TCATCTGACCAACACCTCCTAA | -1.05

target: COL16A1; experiment: as above; details: shRNA

Sequence | sensor-assay potency score (higher = more potent)
TCTTGTCTGATGAACCTCTTGA | 0.162
TTGAAACAGATACCACGTCTTC | -0.641
TGAACCTCTTGATTTCATCATA | -1.14
TTTCTTCAGCAGTAGTGTCAGC | -0.871
TTTTAATGATCTCTTGTCTGAT | -0.328
TTGACTTCCAGGGATATCTGTG | -0.154
TTGTCTGATGAACCTCTTGATT | -1.11
ATTTTAATGATCTCTTGTCTGA | -0.577
TTAATGATCTCTTGTCTGATGA | -0.576
TTCCAATTTGAGTCCTTCCTGC | 0.311
TCGAACACAGTCATTGCCCCGT | -0.664
TGTAGTAAGCCATTCTCTCATC | -0.613
TAGACCTTGCCTTCAGACTGTG | 0.244
TTGCGGATCTTCTTGATGGCAG | -0.676
ATCTCTTGTCTGATGAACCTCT | -0.329
TTCTCTGCCAATCTGACCAGGG | -0.174
TGGTTTGCCACAGTCACCCTTA | -0.19
ATGCAGGACACAAAGTCGCCAT | -0.876
TTTAATGATCTCTTGTCTGATG | -0.368
TTGGTAAGGATCCCAGTTCTGC | -0.831
TTGAACTCCTGGTAGACCGGGT | 0.285
AAGTGTGACATTGCTGTCCCGG | -0.502
TTGAAGGCCAGGCAATCCGGGG | -1.21

target: COL20A1; experiment: as above; details: shRNA

Sequence | sensor-assay potency score (higher = more potent)
TAGACAAGCACGCCAGACGGGG | -1.06
TAGAGCCTGACCTTGGAGCGGC | -0.375
TCAATCACAAACTCCCTCCGAG | 0.439
TCGAACTTTGACACGTGTGAGG | -1.19
TAGACGTCACTGACCCGTCTTG | -0.759
TAGGTCAGGGACTTCTTCCCGG | -0.568
TCTTCCTGAGCTTTTCTCCTGG | -0.053
AGCAGTGTGCACATCGTCCTGG | -0.7
TTGAACTTGCTCTCTTCCCAGG | -1.19
